# Results as given in PubChem BioAssay AID652154 (Broad Institute, 2013).
# Screen size: about 360,000 compounds; about 4,200 (1.2%) were called active. The sample holds actives, similar compounds and a random draw of the others, so the mix is not that of the screen. A number with no mark means an inactive call.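 The calls were made as follows: active = mean replicate inhibition at least 60% with every replicate also reaching 60%; inconclusive = only one of the two criteria is met; inactive = mean below 60% and not all replicates reaching 60%.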
# Assay: PAX8 transcriptional activity inhibition in RMG-I – RMG-I cells, luciferase, single concentration, primary screen (AID 652154);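 also: luciferase light reporting Pax8 driven TPO promoter activity; plate controls were median of neutral control wells for no effect and mitoxantrone controls for full effect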
# Conditions: RMG-I TPO-luciferase reporter, SteadyGlo, 24 h; at 12.6 µM; active compounds read high
row,Structure (SMILES),inhibition
1,CC(C)Cc1nnc(NC(=O)CCNC(=O)c2ccccc2Cl)s1,-15.6%
2,COc1cccc(S(=O)(=O)N[C@H]2CC[C@H](CC(=O)NC3CCC3)O[C@H]2CO)c1,-7.93%
3,O=c1ccn([C@@H]2O[C@H](CNS(=O)(=O)c3cc4ccccc4s3)[C@@H](O)[C@H]2O)c(=O)[nH]1,78.9% (active)
4,COc1ccccc1-c1ccc2c(c1)[C@H]1[C@H](CCN1S(=O)(=O)c1ccccc1)[C@@H](CO)N2,48.7%
5,C[C@@H]1CN([C@H](C)CO)C(=O)c2cc(Br)cnc2O[C@@H]1CN(C)C(=O)Nc1ccc(F)cc1,9.97%
6,COc1ccc(S(=O)(=O)Nc2ccc3c(c2)C(=O)N([C@@H](C)CO)C[C@H](C)[C@@H](CN(C)S(=O)(=O)c2ccc(F)cc2)OCCCC[C@H](C)O3)cc1,68.7% (active)
7,Cc1ccc(-c2nc3ccc(Br)cn3c2Cc2ccccc2C(F)(F)F)cc1,-163%
8,CN(C)C=NC(=O)c1cccn1-c1ncc(C(F)(F)F)cc1Cl,5.77%
9,O=C(NC1=CC(=O)c2ccccc2C1=O)c1ccccc1,99.2% (active)
10,CC1=C(C(=O)OC2CCCCC2)C(c2cccnc2)n2ncnc2N1 (stereo not given),143% (active)
11,C[C@@H]1CCCCO[C@H](CN(C)Cc2ccc(C(F)(F)F)cc2)[C@H](C)CN([C@H](C)CO)C(=O)c2cc(NC(=O)Nc3ccc(F)cc3)ccc2O1,92.5% (active)
12,Cc1cccc(-n2ncc(Cl)c(Cl)c2=O)c1,99.9% (active)
13,CCC(=O)Nc1ccc2c(c1)OC[C@@H](C)N(Cc1ccccc1OC)C[C@H](C)[C@H](OC)CN(C)C2=O,-6.79%
14,CC(C)NC(=O)Nc1ccc2c(c1)C(=O)N([C@@H](C)CO)C[C@@H](C)[C@H](CN(C)Cc1ccc(Cl)c(Cl)c1)OCCCC[C@H](C)O2,38%
15,C/C=C/c1ccc([C@H]2[C@@H](C#N)N(C(=O)CN3CCOCC3)[C@@H]2CO)cc1,-6.35%
16,C[C@H](CO)N1C[C@H](C)[C@H](CN(C)C(=O)Nc2ccc3c(c2)OCO3)Oc2cc(C#Cc3ccncc3)ccc2S1(=O)=O,72.2% (active)
17,O=C(C[C@@H]1CC[C@H]2[C@@H](COC[C@H](O)CN2Cc2ccc(F)cc2)O1)N1CCc2ccccc2C1,-7.32%
18,C[C@@H]1CN([C@@H](C)CO)C(=O)Cc2cc(NC(=O)CCCN(C)C)ccc2O[C@@H]1CN(C)Cc1ccc(-c2ccccc2)cc1,10.4%
19,COc1ccc2c3c([nH]c2c1)[C@H](CO)N(C(=O)Nc1ccc(F)cc1)CC31CCN(CC2CCOCC2)CC1,27.1%
20,CCOC(=O)c1c(C)[nH]c(C)c1S(=O)(=O)NCCCc1ccco1,-4.09%
21,C[C@H]1CCCCO[C@H](CN(C)C)[C@@H](C)CN([C@@H](C)CO)C(=O)c2cc(NC(=O)CCCN(C)C)ccc2O1,-13.7%
22,O=c1[nH]c2cccnc2n(CCNc2ncc(C(F)(F)F)cc2Cl)c1=O,-4.25%
23,Cc1ccc(COc2ccc(/C=N/NC(=O)CN3CCCCC3)cc2)cc1,-222%
24,C[C@H](CO)N1C[C@H](C)[C@H](CN(C)Cc2cccc(F)c2)Oc2ncc(C#CCN(C)C)cc2C1=O,10.3%
25,C[C@H](CO)N1C[C@H](C)[C@@H](CN(C)Cc2ccc(Oc3ccccc3)cc2)Oc2ccc(NS(=O)(=O)c3ccc(F)cc3)cc2CC1=O,78.6% (active)

row,Structure (SMILES),inhibition
1,C[C@@H]1CCCCO[C@@H](CN(C)C(=O)Nc2cccc3ccccc23)[C@H](C)CN([C@@H](C)CO)C(=O)c2cc(NS(=O)(=O)c3ccccc3)ccc2O1,22.1%
2,O=C(N[C@H]1CC[C@@H](CCn2cc(Cc3ccccc3)nn2)O[C@H]1CO)c1cnccn1,-16.7%
3,Cc1cccc(NC(=O)c2nc(S(=O)(=O)Cc3ccccc3)ncc2Cl)c1,64.5% (active)
4,CCCNC(=O)C[C@H]1CC[C@H]2[C@H](COc3ccc(NC(=O)CC)cc3C(=O)N2C)O1,-14.6%
5,C[C@@H]1CCCCO[C@H](CN(C)C(=O)NC2CCCCC2)[C@H](C)CN([C@@H](C)CO)C(=O)c2cc(NC(=O)Nc3ccc(F)cc3)ccc2O1,52.5%
6,OCCCNc1nccc(-c2cc(Nc3cccc(Cl)c3)ncn2)n1,107% (active)
7,C[C@H]1CN([C@@H](C)CO)C(=O)Cc2cc(NC(=O)Nc3cccc4ccccc34)ccc2O[C@@H]1CN(C)C,-5.56%
8,C[C@@H]1CN([C@@H](C)CO)C(=O)c2cc(NS(=O)(=O)c3ccccc3)ccc2O[C@@H](C)CCCCO[C@@H]1CN(C)S(=O)(=O)c1cccs1,17.1%
9,Cc1ccc(C)c(Cn2nnc3c(=O)[nH]c(C(=O)Nc4ccc(F)cc4)nc32)c1,-3.4%
10,COc1ccc(S(=O)(=O)N2CCCCN3[C@H](C2)[C@H](c2ccc(C#CCC(C)C)cc2)[C@@H]3CO)cc1,18.7%
11,O=C(CC1CC1)N[C@@H]1C[C@@H]2O[C@H](CO)CC[C@@H]2O[C@@H]1CCc1ccc(C#Cc2ccccc2)cc1,-44%
12,CCOC(=O)c1c(C)[nH]c(C(=O)OCC(=O)c2ccc(OC)cc2OC)c1C,-7.09%
13,C[C@@H]1CN([C@H](C)CO)C(=O)c2cc(N(C)C)ccc2O[C@@H](C)CCCCO[C@@H]1CN(C)C(=O)CCCN(C)C,-0.0835%
14,O=C(CN1CCOCC1)N1CCCCN2[C@H](C1)[C@H](c1ccc(-c3ccccc3F)cc1)[C@@H]2CO,0.84%
15,CNC(=O)C[C@@H]1CC[C@@H]2[C@@H](COc3ccc(NC(=O)c4ccc(F)cc4)cc3C(=O)N2C)O1,-7.92%
16,C[C@@H]1CCCCO[C@@H](CN(C)C(=O)CCC(F)(F)F)[C@@H](C)CN([C@H](C)CO)C(=O)c2cc(NC(=O)Nc3ccccc3)ccc2O1,-44.3%
17,CC(=O)N1[C@H](CO)[C@H](c2ccc(-c3ccccc3)cc2)[C@H]1CNC(=O)C1CC1,-4.5%
18,Nc1nc2c(ncn2[C@@H]2O[C@H](C(=O)N[C@H](Cc3ccccc3)C(=O)NCC3CCCCC3)[C@@H](O)[C@H]2O)c(=O)[nH]1,-4.88%
19,Fc1ccc(/C=N/n2c(COc3ccccc3)n[nH]c2=S)cc1,-9.55%
20,C[C@@H]1CN([C@H](C)CO)C(=O)c2cc(NC(=O)Nc3ccc(C(F)(F)F)cc3)ccc2O[C@@H](C)CCCCO[C@@H]1CN(C)Cc1ccc(C(F)(F)F)cc1,-27.4%
21,O=C(N[C@H]1CC[C@H](CCNS(=O)(=O)c2ccc(F)cc2)O[C@H]1CO)C1CCC1,5.47%
22,CS(=O)(=O)N(Cc1ccc(Cl)cc1)c1ccc(C(=O)NCCSCc2ccco2)cc1,61.6% (active)
23,COc1ccc(CN(C)C[C@@H]2OCCCC[C@@H](C)Oc3ccc(NC(=O)Nc4ccc(C(F)(F)F)cc4)cc3C(=O)N([C@H](C)CO)C[C@H]2C)cc1,-16.7%
24,CO[C@@H]1CC[C@H]2CCN(C)C(=O)C[C@@H](c3ccccc3)CN(C)C(=O)c3cc(C#N)ccc3OC[C@@H]1O2,5.74%
25,C[C@H](NC(=O)C[C@@H]1CC[C@@H]2[C@H](COC[C@@H](O)CN2C(=O)Nc2cc(Cl)cc(Cl)c2)O1)c1ccccc1,49.2%

row,Structure (SMILES),inhibition
1,C/C=C/c1ccc([C@@H]2[C@H](CO)N(CC3CCCC3)C23CN(C(=O)CC)C3)cc1,18.8%
2,C[C@@H]1CCCCO[C@@H](CN(C)Cc2ccc(C(=O)O)cc2)[C@H](C)CN([C@H](C)CO)C(=O)c2cc(NS(=O)(=O)c3cccs3)ccc2O1,0.438%
3,CCCNC(=O)N1CC2(C1)[C@@H](c1ccccc1)[C@@H](CO)N2C(=O)CC1CC1,-12.2%
4,COc1ccc(S(=O)(=O)N2CCCCN3[C@H](C2)[C@H](c2ccc(C4=CCCC4)cc2)[C@@H]3CO)cc1,9.85%
5,CCCc1cn(CC[C@H]2CC[C@@H](NS(=O)(=O)c3ccccc3Cl)[C@@H](CO)O2)nn1,-2.22%
6,O=S(=O)(Cc1ccccc1)N1CCCCN2[C@@H](CO)[C@@H](c3ccc(-c4ccc(F)cc4)cc3)[C@@H]2C1,44.5%
7,COC(=O)[C@@]1(Cc2ccc(OC)cc2)[C@H]2c3cc(C(=O)N4CCCC4)n(Cc4ccc(OC(F)(F)F)cc4)c3C[C@H]2CN1C(=O)c1ccccc1,77% (active)
8,CN(C)CCN1CCN(c2cc(-c3cccc(Cl)c3)nc3ccnn23)CC1,-3.43%
9,O=C(C[C@@H]1CC[C@@H]2[C@H](COC[C@H](O)CN2C(=O)c2ccncc2)O1)NCc1cc(F)cc(F)c1,-12.3%
10,C[C@@H]1CN([C@H](C)CO)C(=O)c2cc(NC(=O)Nc3ccc4c(c3)OCO4)ccc2O[C@@H](C)CCCCO[C@@H]1CN(C)Cc1ccc2c(c1)OCO2,25.2%
11,CCOc1ccccc1NC(=O)Cn1nnc(C(=O)NCc2cccs2)c1N,68.5% (active)
12,CN(C)C(=O)[C@H]1[C@H](CO)[C@H]2Cn3c(ccc(-c4ccc(F)cc4)c3=O)[C@H]2N1C(=O)c1ccccn1,-7.59%
13,OC[C@@H]1[C@H](c2ccc(C#CC3CC3)cc2)[C@@H]2CN(CCC(F)(F)F)CCCCN12,-6.92%
14,C[C@H](CO)N1C[C@H](C)[C@@H](CN(C)C(=O)NC2CCCCC2)Oc2c(NC(=O)Nc3ccc(F)cc3)cccc2C1=O,-8.27%
15,C[C@H]1CCCCO[C@@H](CN(C)Cc2ccc3c(c2)OCO3)[C@@H](C)CN([C@@H](C)CO)C(=O)c2cc(NC(=O)Nc3ccc(F)cc3)ccc2O1,87.4% (active)
16,COc1ccc(S(=O)(=O)N(C)C[C@H]2OCCCC[C@H](C)Oc3ccc(NS(=O)(=O)c4ccc(F)cc4)cc3C(=O)N([C@@H](C)CO)C[C@@H]2C)cc1,75.4% (active)
17,C[C@@H]1CN([C@@H](C)CO)S(=O)(=O)c2ccc(C#Cc3ccccc3)cc2O[C@@H]1CN(C)C(=O)Nc1ccccc1,3.61%
18,Cn1cnc(S(=O)(=O)N2C[C@H](O)COC[C@@H]3O[C@H](CC(=O)NC4CCCC4)CC[C@H]32)c1,-34%
19,CC(C)NC(=O)N[C@@H]1CC[C@H](CCn2cc(-c3ccccc3)nn2)O[C@H]1CO,-6.01%
20,C[C@@H](NC(=O)C[C@H]1C=C[C@@H](NC(=O)CN2CCOCC2)[C@@H](CO)O1)c1ccccc1,-7.59%
21,CC(C)NC(=O)Nc1ccc2c(c1)C(=O)N([C@@H](C)CO)C[C@@H](C)[C@H](CN(C)Cc1ccc(C(=O)O)cc1)O2,-28.1%
22,CCS(=O)(=O)Nc1ccc2c(c1)C(=O)N(C)[C@H]1CC[C@H](CC(=O)N[C@@H]3CCN(Cc4ccccc4)C3)O[C@H]1CO2,-7.99%
23,COc1ccccc1NC(=O)N1CCCCN2[C@@H](CO)[C@@H](c3ccc(C#Cc4ccccc4)cc3)[C@@H]2C1,109% (active)
24,COc1ccccc1CCn1cnc(-c2ccccc2)c1C(C)C,14.5%
25,CC1Cc2ccccc2N1C(=O)CSc1nnc(-c2ccc(S(=O)(=O)N3CCCC3)cc2)n1C (stereo not given),20.8%
